tim23-1 inh = tim23-1 yeast growth inhibition; S. cerevisiae tim23-1 growth, BacTiter-Glo luminescence, 24 h; AID 463212; inhibition, % at 20 µM; 330,000 compounds, 1.3% hits;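 active means growth inhibition of the mutant yeast at or above 50%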;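 further: temperature-sensitive mutant grown at 25 °C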
tim10-1 inh = inhibits growth of tim10-1 mutant yeast. S. cerevisiae tim10-1 ts strain growth, BacTiter-Glo, 24 h. inhibition, % at 20 µM. 330,000 compounds, 2.2% hits;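 active means inhibition of at least 40%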;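 further: mutant grown at 25 °C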
TIM10 inh = TIM10 yeast growth inhibition; S. cerevisiae TIM10 strain growth, BacTiter-Glo luminescence, 24 h; inhibition, % at 10 µM; 330,000 compounds, 1.4% hits; AID 463195;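 active means inhibition of 40% or more at the single tested concentration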;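 further: wild-type TIM10 isogenic control strain grown at permissive 25 °C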
NLRP3 yeast inh = blocks the NALP3 inflammasome reconstituted in yeast; Yeast reconstituted NLRP3/ASC/caspase-1, beta-gal luminescence, 24 h; 330,000 compounds, 0.39% hits; inhibition, % at 10 µM; AID 2825;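 active means inhibition of 50% or more; inactive means inhibition below 50%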
NALP1 yeast inh = blocks the NALP1 inflammasome reconstituted in yeast; S. cerevisiae NALP1/ASC/caspase-1 growth, X-gal OD620, 72 h; inhibition, % at 10 µM; 280,000 compounds, 0.61% hits; in the data active means inhibition mostly above about 24%, no sharp cut-off; inactive means mostly below about 32%
SKKanGAS inh = inhibitors of SKKanGAS S. pyogenes growth in kanamycin (SK-promoter or general growth effect). BacTiter-Glo, 6 h. inhibition, % at 7.5 µM. 300,000 compounds, 1.3% hits. AID 1662;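 active means mean replicate score, as percent of positive control median, at least 50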;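 further: strain carries kanamycin resistance gene driven by streptokinase promoter and grows in 40 µg/ml kanamycin; loss of luminescence reflects streptokinase promoter inhibition or plain growth inhibition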
Each line names hits and unclear results; the compound was inactive in the other large screens. Compounds with a hit are over-represented: about 4.9% of the library has one in this group of screens.

COc1cccc(-c2nn(C)c3sc(C(=O)Nc4ccc5c(c4)OCCO5)cc23)c1	SKKanGAS inh 59.5
CCC(=O)c1ccc(N2CCCC2)c(F)c1	none
COc1ccc(NC(=O)c2nc[nH]c2C(=O)N[C@@H](CC(C)C)C(=O)OC(C)(C)C)cc1	SKKanGAS inh 76 (no result: NALP1 yeast inh)
CC(=O)Nc1ccc(Nc2nc(-c3sc(C)nc3C)cs2)cc1	none
CCCCCCCCCC(=O)N[C@H](CN1CCOCC1)[C@H](O)c1ccccc1	none (no result: NALP1 yeast inh)
Cc1ccc(C(C(=O)NC(C)(C)C)N(CC2CCCO2)C(=O)CCC(=O)Nc2ccccn2)cc1 (stereo unspecified)	none
CC(C)(C)CC(=O)N1CCN(c2ccc(S(=O)(=O)N3CCOCC3)cc2[N+](=O)[O-])CC1	none (no result: NALP1 yeast inh, SKKanGAS inh)
CCCCCc1ccc(OCCOCCn2c[n+](C)c3ccccc32)c(CCCCC)c1	SKKanGAS inh 84 (no result: tim23-1 inh, tim10-1 inh, TIM10 inh, NLRP3 yeast inh)
CCN(CC)CCOc1ncnc2c1oc1ccccc12	none
c1ccc(CCNc2c3c(nc4ncnn24)CCC3)cc1	NALP1 yeast inh 25.0
CC(Sc1nc2cc([N+](=O)[O-])ccc2n1-c1cccc(C(F)(F)F)c1)C(=O)NC(N)=O (stereo unspecified)	SKKanGAS inh 51
O=[N+]([O-])c1ccc(OCCOc2ccccc2/C=N/n2cnnc2)cc1	NALP1 yeast inh 34
O=C1c2ccccc2CCc2ccc(Br)cc21	none (no result: NALP1 yeast inh, SKKanGAS inh)
CCn1c(SCC(=O)Nc2nc(-c3ccc(C)cc3)cs2)nnc1-c1ccccc1O	SKKanGAS inh 54.9
CCC(C)Sc1cc(C(F)(F)F)c(C(=O)Nc2ccc(Cl)cc2)cn1 (stereo unspecified)	SKKanGAS inh 70.4
CCC(C)(C)c1nnc(NC(=O)C2CC(=O)N(CCc3ccc(F)cc3)C2)s1 (stereo unspecified)	none
COc1ccc2[nH]c(C(=O)NCCCN3CCCC3=O)c(C)c2c1	none
CCOC(=O)Nc1ccc(OCc2nnc3c4ccccc4c(C)nn23)cc1	SKKanGAS inh 94
Cc1c(C(=O)Nc2ccccc2F)cnn1-c1ccccc1	none
COCCCN1C(=O)C(=O)/C(=C(/O)c2ccc(OC)cc2)C12C(=O)N(C)c1ccccc12 (stereo unspecified)	NALP1 yeast inh 39.3
O=C1CN(/N=C/c2ccc([N+](=O)[O-])o2)C(=O)N1	SKKanGAS inh 84
COc1cccc(NC(=O)NCCc2ccc(Cl)cc2)c1	none
Cn1c(=O)c2c(ncn2CCOc2ccc(F)cc2)n(C)c1=O	none
CCOC(=O)CC(NS(=O)(=O)c1ccc2[nH]cc(C(=O)O)c(=O)c2c1)c1ccc(OCC)c(OC)c1 (stereo unspecified)	none
Cc1c(O)ccc2c(CC(=O)N[C@@H](Cc3ccc(O)cc3)C(=O)O)cc(=O)oc12	none
O=c1c2c(nc3c(-c4ccc(Cl)cc4)c[nH]n13)CCC2	SKKanGAS inh 66
COc1cc([N+](=O)[O-])c(N2CCOCC2)c([N+](=O)[O-])c1OC	NALP1 yeast inh 42
CC(=O)/C(=N/Nc1ccc(Br)cc1)N1CCCc2ccccc21	SKKanGAS inh 51 (no result: NALP1 yeast inh)
CC(Oc1ccc(Cl)cc1Cl)C(=O)Nc1ccc2oc(-c3ccncc3)nc2c1 (stereo unspecified)	SKKanGAS inh 51.3
COc1ccc(-c2cc3cc(OC)c(OC)cc3c(C)n2)cc1	none (no result: NALP1 yeast inh)
Cc1ccc2nc(N(CCN(C)C)C(=O)/C=C/c3cccs3)sc2c1	NALP1 yeast inh 56.5
CC(=O)N1[C@H](C)C=C[C@]1(Cc1ccccc1)C(=O)NCCN1CCOCC1	none (no result: NALP1 yeast inh)
O=[N+]([O-])c1ccc(Cl)c(C2Nc3cccc4cccc(c34)N2)c1	none
CCS(=O)(=O)Nc1ccc(NC(C)=O)cc1	NALP1 yeast inh 36
CC(C)Cn1cnc2sc3c(c2c1=N)CCCC3	NALP1 yeast inh 40
CCN(CC)c1ccc(-c2nn3c(-c4cccnc4)nnc3s2)cc1	SKKanGAS inh 67.6 (no result: tim23-1 inh, tim10-1 inh, TIM10 inh, NLRP3 yeast inh)
CCOC(=O)[C@@H]1[C@H]2COc3ccccc3[C@@H]2N2C(=O)N(c3ccc(F)cc3)C(=O)[C@]12C	none (no result: NALP1 yeast inh)
Cc1ccc2nc(N3C(=O)C(O)=C(C(=O)c4cc5ccccc5o4)C3c3cccs3)sc2c1 (stereo unspecified)	SKKanGAS inh 104
O=C(N/N=C\c1c(O)ccc2ccccc12)c1cncc(Br)c1	SKKanGAS inh 106
COc1cc(NC(=O)c2ccc(S(=O)(=O)N(C)c3ccccc3OC)cc2)cc(OC)c1	none (no result: NALP1 yeast inh, SKKanGAS inh)
CC[C@H]1CC2CN3CCc4c([nH]c5c([C@H]6C[C@H]7[C@H](CC)CN(C)[C@@H](Cc8c6[nH]c6ccccc86)[C@H]7C(=O)OC)c(OC)ccc45)C(C(=O)OC)(C2)C13	none (no result: NALP1 yeast inh)
Cc1ccc2[nH]c3c(c2c1)CCCC3NCCO (stereo unspecified)	none
